Read-out in assay [1]: Urokinase-type plasminogen activator receptor (uPAR), PLAUR (gene 5329)
Kind of assay: BSK_4H_uPAR: BioMAP Diversity Plus: 4H Assay for Urokinase-type plasminogen activator receptor (uPAR) Biomarker Activity (AID 2283030). The settings on record: primary human endothelial cells (HUVEC); actives raise or lower the signal. A digest of the protocol: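 Primary human umbilical vein endothelial cells were exposed to chemical for 24 h before cell-surface uPAR was quantified by ELISA. Activity was fitted bidirectionally against the DMSO negative control baseline.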

Read-out in assay [2]: Vascular endothelial growth factor receptor 2 (Homo sapiens) (UniProt P35968)
Kind of assay: BSK_4H_VEGFRII: BioMAP Diversity Plus: 4H Assay for Vascular endothelial growth factor receptor 2 (VEGFR2) Biomarker Activity (AID 2283031).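 As to AC50: cell-surface VEGFR2 protein level quantified by ELISA.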 The settings on record: primary human endothelial cells (HUVEC); actives raise or lower the signal. A digest of the protocol:
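Primary human umbilical vein endothelial cells in the BioMAP 4H system were dosed with test chemical, and 24 h later VEGFRII was measured by ELISA. Activity was fitted bidirectionally against DMSO as negative control and baseline.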

Read-out in assay [3]: Human Leukocyte Antigen - DR isotype (HLADR), HLA-DRA (gene 3122)
Kind of assay: BSK_BE3C_HLADR: BioMAP Diversity Plus: BE3C Assay for Human Leukocyte Antigen - DR isotype (HLADR) Biomarker Activity (AID 2283032). The note with it: primary human bronchial epithelial cells; actives raise or lower the signal. In a few lines:
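Human primary bronchial epithelial cells in the BE3C system were exposed to chemicals for 24 h, after which HLA-DR levels were quantified by ELISA. Activity was fitted bidirectionally, gain or loss of signal, against DMSO as negative control and baseline.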

Read-out in assay [4]: Vascular cell adhesion molecule 1 (VCAM1), VCAM1 (gene 7412)
Kind of assay: BSK_4H_VCAM1: BioMAP Diversity Plus: 4H Assay for Vascular cell adhesion molecule 1 (VCAM1) Biomarker Activity (AID 2283033).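 As to outcome: cell-surface VCAM-1 protein measured by ELISA.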 The note with it: primary human endothelial cells (HUVEC); actives raise or lower the signal. A digest of the protocol: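 Primary human umbilical vein endothelial cells were exposed to chemicals for 24 h, after which VCAM-1 was quantified by ELISA. Responses were fitted bidirectionally against DMSO as negative control and activity baseline.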

Read-out in assay [5]: Interferon-gamma inducible Protein 10 (IP10), CXCL10 (gene 3627)
Kind of assay: BSK_BE3C_IP10: BioMAP Diversity Plus: BE3C Assay for Interferon-gamma inducible Protein 10 (IP10) Biomarker Activity (AID 2283034). The note with it: primary human bronchial epithelial cells; actives raise or lower the signal. A digest of the protocol:
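Human primary bronchial epithelial cells were exposed to chemicals for 24 hours, after which IP-10 levels were measured by ELISA. Data were fitted bidirectionally against DMSO, which served as the negative control and activity baseline.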

Read-out in assay [6]: Monokine induced gamma interferon (MIG), CXCL9 (gene 4283)
Kind of assay: BSK_BE3C_MIG: BioMAP Diversity Plus: BE3C Assay for Monokine induced gamma interferon (MIG) Biomarker Activity (AID 2283035). The note with it: primary human bronchial epithelial cells; actives raise or lower the signal. In a few lines: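 Primary human bronchial epithelial cells treated for 24 h; MIG levels measured by ELISA, fitted bidirectionally versus DMSO. Parallel SRB total-protein staining assessed cytotoxicity.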

Read-out in assay [7]: Transforming growth factor beta 1 (TGFb1), TGFB1 (gene 7040)
Kind of assay: BSK_BE3C_TGFb1: BioMAP Diversity Plus: BE3C Assay for Transforming growth factor beta 1 (TGFb1) Biomarker Activity (AID 2283036). The note with it: primary human bronchial epithelial cells; actives raise or lower the signal. In a few lines: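 Human primary bronchial epithelial cells (BE3C system) were dosed with chemical and TGF-b1 levels measured by ELISA at 24 h. Activity was fitted bidirectionally relative to DMSO negative control as baseline.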

Read-out in assay [8]: Plasminogen activator inhibitor-1 (PAI1), SERPINE1 (gene 5054)
Kind of assay: BSK_BE3C_PAI1: BioMAP Diversity Plus: BE3C Assay for Plasminogen activator inhibitor-1 (PAI1) Biomarker Activity (AID 2283037). The note with it: primary human bronchial epithelial cells; actives raise or lower the signal. A digest of the protocol: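 Human primary bronchial epithelial cells were exposed to chemical for 24 h, then PAI-1 was quantified by ELISA. Activity was fitted bidirectionally relative to the DMSO negative control baseline.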

Read-out in assay [9]: urokinase plasminogen activator (uPA), PLAU (gene 5328)
Kind of assay: BSK_BE3C_uPA: BioMAP Diversity Plus: BE3C Assay for urokinase plasminogen activator (uPA) Biomarker Activity (AID 2283038).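 Also: uPA protein level quantified by ELISA in cell cultures; uPA read one day after compound addition.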 The note with it: primary human bronchial epithelial cells; actives raise or lower the signal. A digest of the protocol: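 Human primary bronchial epithelial cells were exposed to chemical for 24 h, then uPA levels were measured by ELISA. Responses were fitted bidirectionally against DMSO as negative control and baseline. Parallel SRB staining of total protein gauged overt cytotoxicity.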

Read-out in assay [10]: Urokinase-type plasminogen activator receptor (uPAR), PLAUR (gene 5329)
Kind of assay: BSK_BE3C_uPAR: BioMAP Diversity Plus: BE3C Assay for Urokinase-type plasminogen activator receptor (uPAR) Biomarker Activity (AID 2283039).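 As to outcome: cells exposed to compound for one day before measurement.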 The note with it: primary human bronchial epithelial cells; actives raise or lower the signal. A digest of the protocol:
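Primary human bronchial epithelial cells were dosed with chemical and harvested 24 h later; uPAR was quantified by ELISA. Activity was fitted bidirectionally against DMSO as negative control and baseline.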

Experimental findings from PubChem BioAssay (EPA / NIEHS) are described below.

SMILES strings stand for the structures. Values joined by “and” are separate entries in the source; they are usually repeats but may differ in a detail not shown here. Equal values may be shown once. The source holds several records for some structures; these can differ, active in one and inactive in another. Active and inactive are the calls of the source. The calls were made as follows: active = hit-call score of the fitted dose curve at least 0.9, where 1 is the maximum; inactive = score below 0.9.

In the case of `CCc1ccc(C(c2ccc(CC)cc2)C(Cl)Cl)cc1`, the concentration at half-maximal activity (AC50) in assay [1] was 32.3 µM (active); in assay [2] it was 13.1 µM (active); in assay [3], 13.6 µM (active); in assay [4], 28.5 µM (active); in assay [5], 20 µM (active); in assay [8], 20 µM (active). The result in [6], in assay [7], in assay [9] and in assay [10] was inactive.
Regarding `OCC(F)(F)C(F)(F)C(F)(F)F`, the outcome in [1], in assay [2], in assay [3], in [4], in assay [5] and in [6] was inactive. The outcome in assay [8], in assay [9] and in [10] was inactive.
As for `O=S(=O)(O)C(F)(F)C(F)(F)C(F)(F)C(F)(F)C(F)(F)C(F)(F)C(F)(F)F`, the outcome in assay [1], in assay [2], in assay [3], in assay [4], in assay [5] and in assay [6] was inactive. For the same compound, the outcome in assay [8], in [9] and in [10] was inactive.
`OCC(F)(F)C(F)(F)C(F)(F)C(F)(F)C(F)(F)C(F)F`: the outcome in [1], in assay [2], in assay [3], in assay [4], in [5] and in assay [6] was inactive. The outcome in [8], in assay [9] and in [10] was inactive.
Turning to `CCCCCCOC(=O)c1ccccc1O`, the half-maximal activity concentration (AC50) in assay [1] is 38.5 µM (active) and 44.3 µM (active); in assay [4], 43.2 µM (active) and 42.5 µM (active). Besides, the outcome in assay [2], in assay [3], in [5], in assay [6], in assay [8] and in [9] was inactive. Also, the outcome in assay [10] was inactive.
Consider `O=S(=O)(OCC(F)F)C(F)(F)F`, for which the result in assay [1], in assay [2], in assay [3], in assay [4], in assay [5] and in assay [6] was inactive. For the same compound, the result in [8], in assay [9] and in assay [10] was inactive.
Turning to `FC(F)(Br)C(F)(F)C(F)(F)C(F)(F)C(F)(F)C(F)(F)Br`, the result in assay [1], in assay [2], in assay [3], in assay [4], in assay [5] and in assay [6] was inactive. Besides, the result in [8], in [9] and in [10] was inactive.
As for `O=C(O)C(F)(F)C(F)(F)F`, the outcome in assay [1], in [2], in assay [3], in assay [4], in assay [5] and in assay [6] was inactive. In addition, the result in [8], in assay [9] and in assay [10] was inactive.
For the compound `CCCCC(CC)COP(=O)(O)OCC(CC)CCCC` (centres undefined), the result in assay [1], in [2], in assay [4], in [9] and in assay [10] was inactive. In addition, the concentration at half-maximal activity (AC50) is 29.3 µM (active) and 31.6 µM (active) in assay [3]; 32 µM (active) and 31.2 µM (active) in assay [5]; 32.8 µM (active) and 29.5 µM (active) in assay [6]; 16.2 µM (active) and 20 µM (active) in assay [8]; 5.24 µM (active) in assay [10].
In the case of `FC(F)(F)C(F)(F)C(F)(F)C(F)(F)C(F)(F)C(F)(F)C(F)(F)I`, the outcome in assay [1], in assay [2], in assay [3], in assay [4], in [5] and in assay [6] was inactive. Also, the result in assay [8], in assay [9] and in assay [10] was inactive.
As for `FC(F)(F)C(F)(F)C(F)(F)C(F)(F)C(F)(F)C(F)(F)CC1CO1` (centres undefined), the outcome in [1], in [2], in assay [3], in assay [4], in assay [5] and in assay [6] was inactive. Also, the outcome in assay [8], in [9] and in assay [10] was inactive.
For `CCO[Si](CCC(F)(F)C(F)(F)C(F)(F)C(F)(F)C(F)(F)C(F)(F)F)(OCC)OCC`, the result in [1], in assay [2], in assay [3], in assay [4], in [5] and in assay [6] was inactive. In addition, the outcome in assay [8], in [9] and in [10] was inactive.
With `O=C(CC(=O)C(F)(F)C(F)(F)F)C(F)(F)F`, the result in [1], in [2], in [3], in assay [4], in [5] and in assay [6] was inactive. The outcome in [8], in [9] and in assay [10] was inactive.
Regarding `OCC(F)(F)C(F)(F)C(F)(F)C(F)F`, the outcome in assay [1], in [2], in [3], in assay [4], in assay [5] and in assay [6] was inactive. For the same compound, the result in assay [8], in assay [9] and in [10] was inactive.
On to `FC(F)(F)C(F)(F)C(F)(F)C(F)(F)C(F)(F)C(F)(F)C(F)(F)Br`, for which the outcome in assay [1], in assay [2], in [3], in assay [4], in [5] and in [6] was inactive. Also, the result in assay [8], in [9] and in assay [10] was inactive.
On to `O=C(O)C=C(C(F)(F)F)C(F)(F)F`, for which the result in [1], in assay [2], in assay [3], in assay [5], in assay [6] and in assay [8] was inactive. In addition, the outcome in [9] and in [10] was inactive. In assay [4], the AC50 was 15.2 µM (active) and 5.95 µM (active).
Consider `O=C(O)C(F)(F)C(F)(F)C(F)F`, for which the outcome in [1], in assay [2], in [3], in assay [4], in [5] and in assay [6] was inactive. Further, the result in [8], in assay [9] and in assay [10] was inactive.
Turning to `O=C(O)C(F)(F)C(F)(F)C(F)(F)C(F)(F)F`, the outcome in assay [1], in assay [2], in [3], in [4], in [5] and in assay [6] was inactive. Moreover, the outcome in assay [8], in [9] and in assay [10] was inactive.

By AC50 is commonly meant the concentration at which the activity in the assay is half-maximal.
